Screening results as filed in PubChem BioAssay.
Jurkat NFkB inh = lowers PMA/ionomycin-induced NF-kB signal in Jurkat cells; PMA/ionomycin-induced NF-kB luciferase reporter, luminescence; inhibition, % at 4 µM; 0.53% of 330,000 active; AID 435003; in the data active means inhibition above about 50%
NR2F2 inh = inhibitors of human COUP-TFII (NR2F2); inhibition, % at 8.6 µM; HEK293T NGFI-A luciferase reporter, luminescence; 0.7% of 370,000 active; P24468;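 active means inhibition above a per-plate cutoff, mean inhibition of test wells between control levels plus 3 SD, cut at about 38% in these data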;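 further: cells cotransfected with COUP-TFII expression vector driving the NGFI-A reporter; 0% = median of COUP-TF2 test wells and 100% = reporter-only cells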
Target sequence (P24468 whole entry, looked up): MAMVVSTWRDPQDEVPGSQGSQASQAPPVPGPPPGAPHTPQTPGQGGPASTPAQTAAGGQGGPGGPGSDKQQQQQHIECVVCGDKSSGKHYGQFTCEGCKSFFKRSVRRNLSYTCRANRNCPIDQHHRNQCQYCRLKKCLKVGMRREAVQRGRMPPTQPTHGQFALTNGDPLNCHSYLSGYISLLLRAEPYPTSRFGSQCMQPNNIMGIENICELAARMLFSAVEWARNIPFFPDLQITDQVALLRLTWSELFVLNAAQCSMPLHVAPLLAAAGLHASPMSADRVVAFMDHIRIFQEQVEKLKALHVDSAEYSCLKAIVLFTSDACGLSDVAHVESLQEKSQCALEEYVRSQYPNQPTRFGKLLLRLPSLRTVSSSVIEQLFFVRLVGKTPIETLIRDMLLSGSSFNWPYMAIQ
H9c2 TAG inh = inhibitors of triacylglycerol accumulation; H9c2 cells, Nile Red lipid (TAG) fluorescence; cells loaded with 200 µM oleic acid; inhibition, % at 12.5 µM; 0.66% of 230,000 active; AID 651582;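 active means pattern-corrected inhibition of lipid staining of at least 50% with the nuclear-stain viability signal not falling by more than 50%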;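 further: 0% = DMSO wells and 100% = triacsin C control wells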
Gli-Sufu antag = blocks Gli-Sufu signaling in a luciferase reporter; Sufu-KO-LIGHT fibroblasts, Gli luciferase reporter luminescence; inhibition, % at 5 µM; 0.74% of 340,000 active; AID 588413;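 active means inhibition above about 55%, limit read from the data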;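 further: 0% = DMSO-treated cells and 100% = wells with medium but no cells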
697 NFkB inh = inhibitors of the PMA/ionomycin-induced NF-kB reporter in 697 B cells | 697 B-cell NF-kB luciferase reporter, 16 h | inhibition, % at 4 µM | 0.33% of 330,000 active; in the data active means inhibition above about 35%
H9c2 protect = myocardial damage modulation in H9c2 cells; 0.63% of 360,000 active; protection from H2O2 cell death, % at 20 µM; H9c2 cardiomyocytes, H2O2 injury protection, ATPLite, 2 h;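 active means compounds giving at least 50% protection of heart cells from peroxide-induced death in the single-dose screen, raw or plate-pattern-corrected value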;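 further: 0% = DMSO wells with peroxide and 100% = DMSO wells without peroxide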
* = called active by the depositor; · = not tested or not shown. An excerpt weighted towards active compounds, which were near 2.6% of everything screened.

SMILES | Jurkat NFkB inh | NR2F2 inh | H9c2 TAG inh | Gli-Sufu antag | 697 NFkB inh | H9c2 protect
CCOc1ccc(C(=O)c2cc([N+](=O)[O-])ccc2N2CCOCC2)cc1 | · | -65 | · | 53 | · | -3
CCN1CCN(c2ccc(S(=O)(=O)N3CCCCC3)cc2NC(=O)/C=C/c2ccc(F)cc2)CC1 | 2 | -20 | 3 | 13 | -3 | -2
Cc1sc2nc(SCC(=O)NCc3ccco3)[nH]c(=O)c2c1C | -10 | -14 | -11 | 11 | 5 | 60*
Cc1ccc(NC(=O)CCC(=O)N/N=C/c2ccccc2O)cc1 | 13 | 8 | · | 5 | 10 | 52*
Cc1ccc(Cn2nnc3c2-c2ccccc2S(=O)(=O)N(C2CC2)C3)cc1 | · | -3 | · | · | · | ·
O=C(c1ccncc1)N1CC[C@H]2[C@H](CCCN2Cc2ccccc2)C1 | · | 6 | · | · | · | ·
O=C(/C=C/c1ccc(O)c(O)c1)c1ccc(S(=O)(=O)N2CCCCCC2)cc1 | 11 | -3 | · | 28 | -43 | 74*
CCOC(=O)N(C)[C@H]1C[C@H]2c3cc(-c4ccccc4C)ccc3CCN2C[C@H]1[C@H](C)O | · | 61* | · | · | · | ·
Cc1ccc2nc(/C(C#N)=C/c3ccc(O)c(O)c3)[nH]c2c1 | 1 | -28 | 10 | -31 | -41 | 71*
Oc1ccccc1/C=N/Nc1nccnc1Cl | 20 | -57 | -22 | 57* | -72 | 17
COc1cc2ccccc2cc1C(=O)NNC(=O)c1ccccc1O | 3 | -19 | 0 | · | -23 | 52*
Cc1ccc2nc(-c3ccc(NC(=S)NC4CC(C)(C)NC(C)(C)C4)cc3)sc2c1 | -63 | -29 | 53* | -98 | -134 | -15
Cn1c(C(=O)NCc2cccs2)cc2c(=O)n(C)c3ccccc3c21 | -3 | 10 | -3 | -7 | 31 | 68*
COc1ccc(-n2nnnc2/C=C/Nc2cc(C(F)(F)F)ccc2OC)cc1 | 8 | -17 | -4 | -1 | 25 | 0
COc1ccccc1NC(=O)/C=C\c1ccco1 | -11 | -14 | · | -2 | -4 | -1
COc1cc(NC(=O)c2ccccc2)c(OC)cc1NC(=O)CN1CCN(c2ccccn2)CC1 | -2 | 7 | 13 | 9 | 8 | 50*
COc1ccc(-n2c(-c3ccc(Br)cc3)n[nH]c2=S)cc1 | -9 | 10 | 13 | -14 | 8 | -7
Cc1ccc(NC(=O)c2ccc([N+](=O)[O-])o2)cc1C | 47 | -69 | 73 | 5 | -3 | -6
Cc1nnc(SCC(=O)N/N=C/c2cn(-c3ccccc3)nc2-c2ccccc2)n1-c1ccccc1 | -20 | 4 | · | -3 | -1 | 54*
COc1ccc(Cl)c2c1[nH]c1nc(SCc3ccccn3)nnc12 | -122 | -44 | 15 | -117 | -96 | 64*
CCOc1cc(NC(=O)c2ccccn2)c(OCC)cc1NC(=O)c1ccccc1 | 17 | -3 | -4 | 6 | -11 | 3
Cc1ccc(S(=O)(=O)NCC2CN(S(=O)(=O)c3ccc(C)cc3)c3ccccc3C(=O)N2c2ccc(F)cc2)cc1 (stereo not drawn) | · | -4 | · | · | · | ·
O=C(O)Cc1ccc2sc(-c3ccccc3)nc2c1 | -13 | -2 | · | 1 | -16 | -2
CC(=O)O/N=C(\N)c1cnn2c(C(F)(F)F)cc(C(F)(F)F)nc12 | -4 | -5 | 0 | -10 | 9 | -2
C=CCN1C(=O)[C@@H](CC(=O)NCc2cccs2)[C@]2(C(=O)OCC)CCCCC/C=C/12 | · | -13 | · | · | · | ·
SMILES | Jurkat NFkB inh | NR2F2 inh | H9c2 TAG inh | Gli-Sufu antag | 697 NFkB inh | H9c2 protect
CCOC(=O)c1cc2c(=O)n3ccccc3nc2n(Cc2ccco2)c1=NC(=O)c1cccnc1 | -18 | -9 | 14 | 7 | 1 | 85*
COC(=O)c1ccccc1NC(=O)NCC1CCN(Cc2ccc(OC)cc2)CC1 | · | -11 | · | · | · | ·
COc1ccc(NC2=CC(=O)CC(c3ccc(C)cc3)C2)c(OC)c1 (stereo not drawn) | -5 | -12 | -16 | -3 | 9 | 11
Oc1ccc(C=NNc2ccccn2)c(O)c1 | · | -29 | 53* | 44 | · | 0
Cc1c(/C=N/Nc2nc3ccccc3[nH]2)c2ccccc2n1C | -15 | 7 | 62* | 0 | -71 | -15
COc1ccc2[nH]c(=O)c(CNC3CCCCC3)cc2c1 | -21 | 1 | · | -2 | -2 | 57*
